The record followed here is PubChem BioAssay (EPA / NIEHS).

Activity calls are given as the source filed them. Rule for the calls: active = hit-call score of the fitted dose curve at least 0.9, where 1 is the maximum; inactive = score below 0.9.

Holding throughout (conditions): mRNA level, 48 h; actives raise or lower the signal
Read-out in test [1]: Bcl-2 (BID) gene, BID (gene 637)
Nature of the test: LTEA_HepaRG_BID: Life Technologies and Expression Analysis (LTEA) Assay for Bcl-2 (BID) gene using HepaRG (AID 2283476). In outline: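 Duplicate 48 h treatments of HepaRG cells in serum-free induction medium spanned 100 uM downward in half-log steps, 0.5% DMSO. Transcript change quantified by qRT-PCR against three housekeeping genes, fitted up or down versus DMSO.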

Read-out in another test: Caspase-3 (Homo sapiens) (UniProt P42574)
Put plainly: LTEA_HepaRG_CASP3: Life Technologies and Expression Analysis (LTEA) Assay for cysteine-aspartic acid protease (CASP3) using HepaRG (AID 2283477). In outline:
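Read-out is CASP3 mRNA level by TaqMan qRT-PCR in human HepaRG cells after 48 h chemical exposure. Eight half-log concentrations topping at 100 uM were tested in 0.5% DMSO; gain or loss was fitted relative to DMSO.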

Read-out in test [2]: Cytochrome P450 (CYP24A1), CYP24A1 (gene 1591)
Nature of the test: LTEA_HepaRG_CYP24A1: Life Technologies and Expression Analysis (LTEA) Assay for Cytochrome P450 (CYP24A1) using HepaRG (AID 2283478). The gist of the method: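 HepaRG, 48 h chemical exposure, 8-pt half-log CRC from 100 uM, 0.5% DMSO vehicle, duplicates. Endpoint: CYP24A1 mRNA by Fluidigm TaqMan qRT-PCR, normalized ACTB/GAPDH/POLR2A; gain/loss fit vs DMSO.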

Read-out in test [3]: Cytochrome P450 (CYP1A2), CYP1A2 (gene 1544)
Nature of the test: LTEA_HepaRG_CYP1A2: Life Technologies and Expression Analysis (LTEA) Assay for Cytochrome P450 (CYP1A2) using HepaRG (AID 2283479). In outline: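 CYP1A2 transcript induction or loss, quantified by Fluidigm qRT-PCR against three housekeeping genes, was fitted bidirectionally against 0.5% DMSO controls. Human HepaRG cells received eight half-log concentrations from 100 uM over 48 h.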

Read-out in test [4]: cysteine-aspartic acid protease (CASP8), CASP8 (gene 841)
Nature of the test: LTEA_HepaRG_CASP8: Life Technologies and Expression Analysis (LTEA) Assay for cysteine-aspartic acid protease (CASP8) using HepaRG (AID 2283480). In outline:
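Concentration-response in duplicate up to 100 uM (half-log steps, 0.5% DMSO) on differentiated HepaRG cultures for 48 h. Expression change of CASP8 mRNA is determined by TaqMan qRT-PCR with housekeeping-gene normalization.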

Read-out in test [5]: Cytochrome P450 (CYP2B6), CYP2B6 (gene 1555)
Nature of the test: LTEA_HepaRG_CYP2B6: Life Technologies and Expression Analysis (LTEA) Assay for Cytochrome P450 (CYP2B6) using HepaRG (AID 2283481). The gist of the method: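 HepaRG cells plated 48 h, switched to serum-free induction medium, then dosed 48 h (8 points, half-log from 100 uM, 0.5% DMSO). RNA isolated; CYP2B6 expression measured by qRT-PCR; gain or loss fitted relative to DMSO.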

Read-out in test [6]: Cytochrome P450 2C19 (Homo sapiens) (UniProt P33261)
Put plainly: LTEA_HepaRG_CYP2C19: Life Technologies and Expression Analysis (LTEA) Assay for CYP2C19 using HepaRG (AID 2283482). The gist of the method: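 Transcript levels of CYP2C19 were quantified by qRT-PCR after HepaRG cells were treated for 48 hours with test chemicals up to 100 uM (eight half-log concentrations, 0.5% DMSO vehicle). Gain or loss of signal was fitted relative to DMSO.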

Read-out in a further test: CYP2C8 (gene 1558)
Put plainly: LTEA_HepaRG_CYP2C8: Life Technologies and Expression Analysis (LTEA) Assay for CYP2C8 using HepaRG (AID 2283483). The gist of the method: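 This is a transcriptional endpoint in HepaRG cultures: 48 h exposure, highest concentration 100 uM. CYP2C8 mRNA is quantified by TaqMan qRT-PCR.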

Read-out in the next test: CYP2C9 (gene 1559)
Nature of the test: LTEA_HepaRG_CYP2C9: Life Technologies and Expression Analysis (LTEA) Assay for CYP2C9 using HepaRG (AID 2283484). The gist of the method:
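Eight-point concentration-response (highest 100 uM, half-log dilutions) in HepaRG cells for 48 h; CYP2C9 expression by qRT-PCR normalized to ACTB, GAPDH, POLR2A. Bidirectional fit, DMSO baseline.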

Read-out in the next test: CYP2E1 (gene 1571)
Nature of the test: LTEA_HepaRG_CYP2E1: Life Technologies and Expression Analysis (LTEA) Assay for CYP2E1 using HepaRG (AID 2283485). The gist of the method:
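CYP2E1 transcript measured by Fluidigm qRT-PCR against three housekeeping genes in human HepaRG cells treated 48 h (top 100 uM, half-log steps, 0.5% DMSO vehicle). Gain or loss fitted relative to DMSO baseline.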

Read-out in a further test: CYP4A11 (gene 1579)
Put plainly: LTEA_HepaRG_CYP4A11: Life Technologies and Expression Analysis (LTEA) Assay for CYP4A11 using HepaRG (AID 2283486). The gist of the method: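 HepaRG, 48 h chem exposure, 8 conc (100 uM top, half-log), 0.5% DMSO vehicle; qRT-PCR readout, housekeeping-gene normalized; bidirectional curve fit vs DMSO baseline.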

Read-out in test [7]: Cytochrome P450 3A4 (Homo sapiens) (UniProt P08684)
Put plainly: LTEA_HepaRG_CYP3A4: Life Technologies and Expression Analysis (LTEA) Assay for CYP3A4 using HepaRG (AID 2283487). The gist of the method:
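In a human hepatic line (HepaRG), duplicate wells were treated 48 h with up to 100 uM chemical in half-log dilutions. Endpoint: CYP3A4 mRNA induction or loss relative to 0.5% DMSO vehicle, by qRT-PCR.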

Read-out in test [8]: DNA damage-inducible transcript 3 (DDIT3), DDIT3 (gene 1649)
Put plainly: LTEA_HepaRG_DDIT3: Life Technologies and Expression Analysis (LTEA) Assay for DNA damage-inducible transcript 3 (DDIT3) using HepaRG (AID 2283488). The gist of the method:
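DDIT3 transcript was quantified by qRT-PCR with ACTB/GAPDH/POLR2A normalization after 48 h chemical treatment of differentiated HepaRG cells in 0.5% DMSO. Dosing was eight-point, half-log, top 100 uM, duplicate wells. Curves fitted bidirectionally versus DMSO.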

Read-out in test [9]: Pro-epidermal growth factor (Homo sapiens) (UniProt P01133)
Nature of the test: LTEA_HepaRG_EGF: Life Technologies and Expression Analysis (LTEA) Assay for Epidermal growth factor (EGF) using HepaRG (AID 2283489). The gist of the method:
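HepaRG, 48 h dosing, 100 uM top, half-log x8, 0.5% DMSO. Readout: TaqMan qRT-PCR (Fluidigm array), housekeeping-normalized. Gain or loss of signal fit vs DMSO.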

Read-out in test [10]: Early growth response protein 1 (EGR1) transcription factor, EGR1 (gene 1958)
Put plainly: LTEA_HepaRG_EGR1: Life Technologies and Expression Analysis (LTEA) Assay for Early growth response protein 1 (EGR1) transcription factor using HepaRG (AID 2283490). In outline: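 EGR1 expression change in human HepaRG after 48 h chemical exposure, assessed by housekeeping-normalized qRT-PCR; concentration-response up to 100 uM, fitted in both directions against DMSO controls.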

Read-out in test [11]: Ezrin (EZR), EZR (gene 7430)
Nature of the test: LTEA_HepaRG_EZR: Life Technologies and Expression Analysis (LTEA) Assay for Ezrin (EZR) using HepaRG (AID 2283491). In outline: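 Gain or loss of EZR mRNA is scored relative to 0.5% DMSO in human HepaRG cultures treated 48 h with test chemicals in duplicate, eight half-log concentrations from 100 uM.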

Read-out in test [12]: Cytochrome P450 3A7 (Homo sapiens) (UniProt P24462)
Put plainly: LTEA_HepaRG_CYP3A7: Life Technologies and Expression Analysis (LTEA) Assay for CYP3A7 using HepaRG (AID 2283492). The gist of the method:
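Human HepaRG liver cells, 48 h post-plating, switched to serum-free induction medium and exposed in duplicate for 48 h. Dosing: 100 uM top, half-log dilutions, 8 points, 0.5% DMSO vehicle. Read-out: CYP3A7 mRNA, gain or loss fitted against DMSO baseline.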

Read-out in the next test: CYP3A5 (gene 1577)
Put plainly: LTEA_HepaRG_CYP3A5: Life Technologies and Expression Analysis (LTEA) Assay for CYP3A5 using HepaRG (AID 2283493). The gist of the method:
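mRNA levels were quantified by qRT-PCR on Fluidigm arrays and normalized to three housekeeping genes. Differentiated HepaRG cells received 48 h exposure (top 100 uM, half-log steps, 0.5% DMSO vehicle, duplicate); bidirectional fitting versus DMSO.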

Read-out in test [13]: Fatty Acid-Binding Protein 1 (FABP1), FABP1 (gene 2168)
Nature of the test: LTEA_HepaRG_FABP1: Life Technologies and Expression Analysis (LTEA) Assay for Fatty Acid-Binding Protein 1 (FABP1) using HepaRG (AID 2283494). In outline:
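Values reflect bidirectional concentration-response fitting of FABP1 mRNA change against 0.5% DMSO controls. Human HepaRG cultures received eight half-log doses (top 100 uM) for 48 h; expression quantified by TaqMan qRT-PCR with housekeeping-gene normalization.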

Read-out in test [14]: Cytochrome P450 4A22 (Homo sapiens) (UniProt Q5TCH4)
Nature of the test: LTEA_HepaRG_CYP4A22: Life Technologies and Expression Analysis (LTEA) Assay for Cytochrome P450 4A22 (CYP4A22) using HepaRG (AID 2283495). In outline:
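Readout is CYP4A22 transcript induction or loss, quantified by qRT-PCR and normalized to ACTB, GAPDH and POLR2A. Human HepaRG cells receive test chemicals for 48 h at eight half-log concentrations from 100 uM in 0.5% DMSO.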

Sequence of Cytochrome P450 3A7 (Homo sapiens) (P24462 whole entry, looked up): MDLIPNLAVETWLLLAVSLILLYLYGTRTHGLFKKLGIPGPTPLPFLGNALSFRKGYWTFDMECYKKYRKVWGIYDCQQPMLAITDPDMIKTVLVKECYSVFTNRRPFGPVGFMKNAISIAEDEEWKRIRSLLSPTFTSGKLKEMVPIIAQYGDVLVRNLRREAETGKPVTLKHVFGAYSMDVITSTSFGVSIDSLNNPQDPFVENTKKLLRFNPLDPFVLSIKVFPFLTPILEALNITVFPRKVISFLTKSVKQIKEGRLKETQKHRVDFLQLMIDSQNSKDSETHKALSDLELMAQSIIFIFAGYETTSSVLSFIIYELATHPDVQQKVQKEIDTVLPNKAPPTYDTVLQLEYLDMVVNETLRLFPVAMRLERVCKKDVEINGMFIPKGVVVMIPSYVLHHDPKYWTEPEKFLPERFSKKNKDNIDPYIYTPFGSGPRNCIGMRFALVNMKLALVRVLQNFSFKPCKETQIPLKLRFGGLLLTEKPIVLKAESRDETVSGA
Sequence of Caspase-3 (Homo sapiens) (P42574 whole entry, looked up): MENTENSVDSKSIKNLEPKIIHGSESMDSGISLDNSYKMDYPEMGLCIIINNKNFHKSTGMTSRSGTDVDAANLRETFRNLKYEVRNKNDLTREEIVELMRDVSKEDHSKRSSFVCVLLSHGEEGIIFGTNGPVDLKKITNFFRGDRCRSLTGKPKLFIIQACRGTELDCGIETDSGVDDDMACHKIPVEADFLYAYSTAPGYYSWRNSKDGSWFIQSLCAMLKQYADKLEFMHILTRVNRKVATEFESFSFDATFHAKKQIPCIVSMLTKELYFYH
Sequence of Cytochrome P450 3A4 (Homo sapiens) (P08684 whole entry, looked up): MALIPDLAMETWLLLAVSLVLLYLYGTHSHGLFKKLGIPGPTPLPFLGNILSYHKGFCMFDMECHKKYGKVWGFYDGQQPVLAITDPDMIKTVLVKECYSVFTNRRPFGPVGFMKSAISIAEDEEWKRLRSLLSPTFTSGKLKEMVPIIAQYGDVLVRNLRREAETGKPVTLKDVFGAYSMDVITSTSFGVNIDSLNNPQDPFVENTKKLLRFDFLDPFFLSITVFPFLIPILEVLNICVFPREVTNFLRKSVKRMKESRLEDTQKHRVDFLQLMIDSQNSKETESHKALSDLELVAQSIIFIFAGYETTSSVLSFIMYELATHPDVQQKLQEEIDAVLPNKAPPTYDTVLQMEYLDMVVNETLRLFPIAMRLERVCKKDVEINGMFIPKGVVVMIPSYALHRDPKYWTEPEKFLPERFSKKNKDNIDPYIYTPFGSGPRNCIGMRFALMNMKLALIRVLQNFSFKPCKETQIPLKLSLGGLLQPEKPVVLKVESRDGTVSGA
Sequence of Cytochrome P450 2C19 (Homo sapiens) (P33261 whole entry, looked up): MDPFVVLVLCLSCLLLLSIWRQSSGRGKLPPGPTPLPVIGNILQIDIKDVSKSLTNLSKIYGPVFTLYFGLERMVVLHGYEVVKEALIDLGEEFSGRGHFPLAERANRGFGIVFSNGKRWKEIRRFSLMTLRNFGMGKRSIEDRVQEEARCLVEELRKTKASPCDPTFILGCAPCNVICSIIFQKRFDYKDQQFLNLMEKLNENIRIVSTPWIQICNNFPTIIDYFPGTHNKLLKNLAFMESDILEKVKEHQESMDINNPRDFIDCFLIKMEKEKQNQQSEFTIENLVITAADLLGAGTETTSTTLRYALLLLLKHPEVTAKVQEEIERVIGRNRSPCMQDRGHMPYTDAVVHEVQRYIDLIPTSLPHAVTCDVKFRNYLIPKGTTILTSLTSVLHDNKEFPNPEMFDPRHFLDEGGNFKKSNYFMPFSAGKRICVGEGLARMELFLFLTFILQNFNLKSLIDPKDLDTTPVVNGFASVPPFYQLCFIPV

For the compound `CN(C)c1ccc(Cc2ccc(N(C)C)cc2)cc1`, the outcome in test [1], in test [2], in [4], in test [8], in test [9] and in [10] was inactive. For the same compound, the result (in test [11]; in the test with CYP3A5 (gene 1577); in test [13]) was inactive. The AC50 is 50 µM (active) in the test with Caspase-3 (Homo sapiens); 13 µM (active) in test [3]; 1.6 µM (active) in [5]; 12.5 µM (active) in [6]; 90.6 µM (active) in the test with CYP2C8 (gene 1558); 90.8 µM (active) in the test with CYP2C9 (gene 1559). In addition, the AC50 with CYP2E1 (gene 1571) was 50 µM (active); with CYP4A11 (gene 1579), 89 µM (active); in test [7], 2.5 µM (active); in test [12], 11.6 µM (active); in [14], 50 µM (active).
On to `CCOC(=O)c1ccc(C2CCC(NC[C@H](O)COc3ccc(O)c(NS(C)(=O)=O)c3)CC2)cc1` (stereo not given in full), for which the outcome (in [1]; with Caspase-3 (Homo sapiens); in test [2]; in test [3]; in [4]; in test [5]) was inactive. Also, the call (in [6]; with CYP2C8 (gene 1558); with CYP2C9 (gene 1559); in the test with CYP2E1 (gene 1571); with CYP4A11 (gene 1579); in test [7]) was inactive. In addition, the compound was classed as inactive (in test [8]; in test [9]; in test [10]; in test [11]; in test [12]; with CYP3A5 (gene 1577)). The result in test [13] and in test [14] was inactive.
Regarding `CC[C@H]1OC(=O)[C@H](C)[C@@H](O[C@H]2C[C@@](C)(OC)[C@@H](O)[C@H](C)O2)[C@H](C)[C@@H](O[C@@H]2O[C@H](C)C[C@H](N(C)C)[C@H]2O)[C@](C)(O)C[C@@H](C)C(=O)[C@H](C)[C@@H](O)[C@]1(C)O`, the result (in test [1]; with Caspase-3 (Homo sapiens); in [2]; in test [4]; in test [6]; in the test with CYP2C8 (gene 1558)) was inactive. For the same compound, the call (with CYP2C9 (gene 1559); with CYP4A11 (gene 1579); in test [8]; in [9]; in [10]; in test [11]) was inactive. For the same compound, the result (with CYP3A5 (gene 1577); in test [13]; in [14]) was inactive. The AC50 was 59.1 µM (active) in test [3]; 5.59 µM (active) in test [5]; 16 µM (active) in the test with CYP2E1 (gene 1571); 19.6 µM (active) in test [7]; 13.9 µM (active) in [12].
